A short description of experiment [1]: antimalarial activity against Dd2 strain (AID 2302;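 active = growth inhibition above 50% at the single 2 µM test dose, taken to imply half-maximal potency below 2 µM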;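 note: 0% = DMSO untreated growth and 100% = chloroquine plus artemisinin killed control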). To be noted: P. falciparum Dd2 in RBCs, LDH growth readout, 72 h; at 2 µM; stronger effect = higher value.
Experiment [2] in a line: HepG2 cytotoxicity, primary screen, cytotoxicity control for P. falciparum antimalarial project, cell-based, ATP luminescence (AID 2303;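 active = inhibition above 50%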;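 note: 0% = DMSO wells and 100% = digitonin-killed cells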). To be noted: HepG2 viability, 24-48 h, at 10 µM, stronger effect = higher value.
Experiment [3] concerns the target L-lactate dehydrogenase (Plasmodium falciparum (isolate CDC / Honduras)) (UniProt Q27743). In words: PfLDH activity inhibition – cell lysate, 3D7 strain, counter-screen for P. falciparum growth inhibition project (AID 2304).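 Note: 0% = vehicle and 100% = reference inhibitor.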 To be noted: P. falciparum 3D7 crude extract, LDH APAD/NBT absorbance; at 2 µM; stronger effect = higher value.
Experiment [4] can be described thus: inhibition of 3D7 malaria parasite growth – strain 3D7 (AID 2306).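 Note: 0% = DMSO wells and 100% = chloroquine plus artemisinin control wells.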 Conditions: P. falciparum 3D7 erythrocytic growth, LDH absorbance, 72 h; at 2 µM; stronger effect = higher value.
The target in experiment [5] is Calcium-dependent protein kinase 1 (Plasmodium falciparum (isolate 3D7)) (UniProt P62344). Nature of the experiment: PfCDPK1 kinase inhibitors, biochemical, TCAMS library (AID 1159585; cut-off not given, nearly all actives have IC50 up to about 0.98 µM;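 note: inhibitors leave more ATP so luminescence rises with inhibition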). Conditions: recombinant PfCDPK1, Kinase-Glo ATP depletion luminescence. For orientation: Kinase-Glo reads ATP consumption through a luciferase reaction.
Sequence of Calcium-dependent protein kinase 1 (Plasmodium falciparum (isolate 3D7)) (P62344 whole entry, looked up): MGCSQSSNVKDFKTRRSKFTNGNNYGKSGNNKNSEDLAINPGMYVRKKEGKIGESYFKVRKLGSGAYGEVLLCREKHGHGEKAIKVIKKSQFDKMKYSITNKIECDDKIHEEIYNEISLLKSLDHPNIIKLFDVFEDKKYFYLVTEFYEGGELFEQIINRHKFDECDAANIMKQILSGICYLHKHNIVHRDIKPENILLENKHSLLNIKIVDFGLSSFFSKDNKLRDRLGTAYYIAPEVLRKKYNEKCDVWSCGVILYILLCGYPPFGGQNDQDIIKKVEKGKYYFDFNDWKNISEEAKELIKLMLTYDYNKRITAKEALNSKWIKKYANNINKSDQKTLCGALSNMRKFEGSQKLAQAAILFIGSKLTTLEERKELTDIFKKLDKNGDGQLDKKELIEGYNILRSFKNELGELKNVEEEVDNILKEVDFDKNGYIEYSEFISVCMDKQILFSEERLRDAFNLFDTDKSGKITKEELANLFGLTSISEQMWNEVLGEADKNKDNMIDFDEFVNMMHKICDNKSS
Experiment [6] concerns the target Plasmodium falciparum protein kinase 6 (PK6, PF3D7_1337100) (UniProt Q8IDW1). Nature of the experiment: PfPK6 kinase inhibitors, biochemical, TCAMS library (AID 1159586). To be noted: recombinant PfPK6, Kinase-Glo ATP depletion luminescence.
The target of experiment [7] is Protein kinase 7 (PK7), Plasmodium falciparum 3D7 (PF3D7_0213400) (UniProt Q7YTF7). In words: inhibition of Plasmodium PK7 catalytic activity – biochemical, TCAMS antimalarial set, Kinase-Glo luminescence (AID 1159587). To be noted: recombinant PfPK7, Kinase-Glo ATP depletion luminescence.
Sequence of Protein kinase 7 (PK7), Plasmodium falciparum 3D7 (PF3D7_0213400) (Q7YTF7 1-343): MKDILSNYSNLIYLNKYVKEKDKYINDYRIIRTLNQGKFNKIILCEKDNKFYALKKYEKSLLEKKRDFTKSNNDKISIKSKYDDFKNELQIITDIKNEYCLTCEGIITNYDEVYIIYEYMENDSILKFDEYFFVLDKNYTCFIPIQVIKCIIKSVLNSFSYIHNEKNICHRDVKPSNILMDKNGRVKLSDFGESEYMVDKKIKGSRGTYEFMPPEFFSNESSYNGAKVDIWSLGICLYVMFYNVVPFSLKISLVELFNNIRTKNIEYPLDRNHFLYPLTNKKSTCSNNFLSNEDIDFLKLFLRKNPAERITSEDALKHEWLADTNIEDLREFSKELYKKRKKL
Experiment [8] has as its target Calcium-dependent protein kinase 4 (Plasmodium falciparum (isolate 3D7)) (UniProt Q8IBS5). Nature of the experiment: PfCDPK4 kinase inhibitors, biochemical, TCAMS library (AID 1159588; cut-off not given, nearly all actives have IC50 up to about 0.91 µM). Conditions: recombinant PfCDPK4, Kinase-Glo ATP depletion luminescence.
Experiment [9] can be described thus: liver-stage malaria parasite growth inhibition, primary screen, cell-based, HepG2, luciferase luminescence, HepG2 viability (AID 624349; in the data active = parasite load remaining mostly below about 12%, no sharp cut-off; inactive = mostly above about 10%;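 note: 100% = mean of DMSO negative control wells on the same plate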). To be noted: P. berghei liver stage in HepG2, luciferase luminescence, concentration not given here; parasite load remaining: stronger effect = lower value; viability: measured here: HepG2 viability without parasites.
The test system of experiment [10] is Aerobactin synthetase IucA (Klebsiella pneumoniae). In words: IucA aerobactin synthetase inhibitors, biochemical, Tocris library, absorbance (AID 1345561).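 Note: 100% = enzyme without compound and 0% = no enzyme.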 Conditions: purified IucA enzyme assay, absorbance (OD) read-out; stronger effect = lower value;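 tested at 8 µM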.
Experiment [11] is described as follows: growth inhibition of DIPG glioma cells, dose response, cell-based, SU-DIPG-XVII, MIPE5.0, CellTiter-Glo, qHTS (AID 1347060; cut-off not given, nearly all actives have AC50 up to about 26 µM;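 note: cells exposed to compound for 48 hours before viability readout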). To be noted: SU-DIPG-XVII viability, CellTiter-Glo ATP luminescence.
Experiment [12] is described as follows: growth inhibition of DIPG glioma cells, dose response, cell-based, SU-DIPG-XIII, MIPE4.0, CellTiter-Glo, qHTS (AID 1347061; cut-off not given, nearly all actives have AC50 up to about 37 µM;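 note: cells exposed to compound for 48 hours before readout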). To be noted: SU-DIPG-XIII viability, CellTiter-Glo ATP luminescence. In general terms: Cellular ATP, detected with luciferase, serves as a proxy for viable cell number.
The nature of experiment [13]: growth inhibition of DIPG glioma cells, dose response, cell-based, JHH-DIPG-1, MIPE4.0, CellTiter-Glo, qHTS (AID 1347062; cut-off not given, nearly all actives have AC50 up to about 27 µM;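 note: cells exposed to compound for two days before readout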). Conditions: JHH-DIPG-1 viability, CellTiter-Glo ATP luminescence.
A short description of experiment [14]: growth inhibition of DIPG glioma cells, dose response, cell-based, SU-DIPG-IV, MIPE4.0, CellTiter-Glo, qHTS (AID 1347063; cut-off not given, nearly all actives have AC50 up to about 30 µM;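 note: compound exposure lasted 48 hours before the viability readout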). Conditions: SU-DIPG-IV viability, CellTiter-Glo ATP luminescence.
Experiment [15] in a line: growth inhibition of DIPG glioma cells, dose response, cell-based, SU-DIPG-XIII, MIPE5.0, CellTiter-Glo, qHTS (AID 1347064; cut-off not given, nearly all actives have AC50 up to about 23 µM;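 note: cells exposed to compound for 48 hours before the viability read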). Conditions: SU-DIPG-XIII viability, CellTiter-Glo ATP luminescence.
A short description of experiment [16]: viability loss in pontine glioma line – cell-based, SU-DIPG-XXV, MIPE5.0, CellTiter-Glo, qHTS, dose response (AID 1347065; cut-off not given, nearly all actives have AC50 up to about 26 µM;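 note: cells exposed to compound for 48 hours before ATP readout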). To be noted: CellTiter-Glo ATP luminescence.
Experiment [17] can be described thus: SU-DIPG-VI glioma cell viability, MIPE4.0 library, CellTiter-Glo luminescence, qHTS (AID 1347066; cut-off not given, nearly all actives have AC50 up to about 30 µM;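 note: cells exposed to compound for 48 hours before readout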). To be noted: CellTiter-Glo ATP luminescence.
Experiment [18] is described as follows: JHH-DIPG-1 glioma cell viability, MIPE5.0 library, CellTiter-Glo luminescence, qHTS (AID 1347067; cut-off not given, nearly all actives have AC50 up to about 26 µM;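 note: cells exposed to compound for 48 hours before readout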). To be noted: JHH-DIPG-1 glioma viability, CellTiter-Glo ATP luminescence.
Experiment [19] can be described thus: SU-DIPG-XXV glioma cell viability, MIPE5.0 library, qHTS (AID 1347068; cut-off not given, nearly all actives have IC50 up to about 30 µM;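 note: cells exposed to compound for 48 hours before viability readout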). (In general: Quantitative high-throughput screening tests each substance at several concentrations.)
The nature of experiment [20]: sensitizers of A549 cells to miR-34 induction, primary screen, imaging, A549 dox-inducible miR-34, nuclei and caspase counts (AID 1347080;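 active = compounds whose cell count with miR-34 switched on is under 0.7 times the count with it off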). To be noted: A549 miR-34 inducible, Hoechst nuclei count, 48 h.
Experiment [21] is described as follows: survival rescue of mitochondrial mutant cells in low glucose, primary screen, MELAS cybrids, Rieske KO mouse fibroblasts, CellTiter-Glo (AID 1508586;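 active = mean z-score across replicates of 1.96 or higher in either the MELAS or the Rieske mutant cell line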;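 note: z relative to plate mean and SD of compound and empty wells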).
The nature of experiment [22]: viability rescue of complex I mutant cybrids, primary screen, cell-based, galactose medium, ATP luminescence (AID 1645843;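 active = z-score of at least 1.8 in each of two replicates, scored against plate mean and spread of sample wells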;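 note: positive z means more ATP and so rescue of galactose-driven cybrid death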). To be noted: complex I mutant cybrid cells, 72 h, stronger effect = higher value.

Several values for one entry are separate records, joined by “and”; a condition that tells them apart may be missing. Equal values may be shown once. Records with an inconclusive call do not appear. For some of these results: Entries with a potency or affinity are not part of this list. Activity calls are given as the source filed them. Unless noted, the rule behind the calls is not given here.

Sequence of Plasmodium falciparum protein kinase 6 (PK6, PF3D7_1337100) (Q8IDW1 1-305): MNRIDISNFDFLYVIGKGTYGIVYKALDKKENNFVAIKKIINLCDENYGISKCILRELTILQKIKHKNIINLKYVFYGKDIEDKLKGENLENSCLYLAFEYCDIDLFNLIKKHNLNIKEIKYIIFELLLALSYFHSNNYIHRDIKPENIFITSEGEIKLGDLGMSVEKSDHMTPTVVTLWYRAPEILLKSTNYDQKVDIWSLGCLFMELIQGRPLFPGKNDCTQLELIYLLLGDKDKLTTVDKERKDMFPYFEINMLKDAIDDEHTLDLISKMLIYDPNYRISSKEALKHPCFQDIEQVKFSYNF
Sequence of L-lactate dehydrogenase (Plasmodium falciparum (isolate CDC / Honduras)) (Q27743 whole entry, looked up): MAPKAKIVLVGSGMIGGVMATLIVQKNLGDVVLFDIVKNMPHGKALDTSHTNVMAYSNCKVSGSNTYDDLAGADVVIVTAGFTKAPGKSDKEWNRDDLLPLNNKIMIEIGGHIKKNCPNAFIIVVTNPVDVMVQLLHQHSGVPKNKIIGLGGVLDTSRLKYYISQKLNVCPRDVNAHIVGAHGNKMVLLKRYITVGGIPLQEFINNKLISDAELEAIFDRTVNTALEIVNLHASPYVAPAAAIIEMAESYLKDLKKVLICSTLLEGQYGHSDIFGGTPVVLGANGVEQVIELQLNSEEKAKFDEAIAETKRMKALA
Sequence of Calcium-dependent protein kinase 4 (Plasmodium falciparum (isolate 3D7)) (Q8IBS5 whole entry, looked up): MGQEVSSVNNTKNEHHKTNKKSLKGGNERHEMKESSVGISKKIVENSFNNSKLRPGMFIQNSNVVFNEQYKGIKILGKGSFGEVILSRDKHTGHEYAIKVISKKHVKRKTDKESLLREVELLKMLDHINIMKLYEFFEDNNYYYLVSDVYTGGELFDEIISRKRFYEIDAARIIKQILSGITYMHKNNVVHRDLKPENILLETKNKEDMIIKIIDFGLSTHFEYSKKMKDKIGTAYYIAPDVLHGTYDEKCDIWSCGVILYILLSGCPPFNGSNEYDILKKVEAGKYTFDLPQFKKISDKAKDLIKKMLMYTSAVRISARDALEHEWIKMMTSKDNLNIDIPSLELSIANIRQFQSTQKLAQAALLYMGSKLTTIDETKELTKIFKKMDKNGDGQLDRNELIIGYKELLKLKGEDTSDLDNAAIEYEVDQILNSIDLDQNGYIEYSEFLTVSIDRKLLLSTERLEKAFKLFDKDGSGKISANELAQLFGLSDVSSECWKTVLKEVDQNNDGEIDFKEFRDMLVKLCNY

One may read the inhibition as the drop in the measured response relative to a control, in per cent. Consider `CCc1nc2c(N)nc(N)nc2nc1-c1ccc(OC)cc1`, for which the growth inhibition was -3% (inactive) in [1] and 86% (active) in [4]. The inhibition in experiment [2] is 44% (inactive); in experiment [3], 2% (inactive). The outcome in experiment [5], in experiment [6], in experiment [7] and in experiment [8] was inactive.

As for `Cc1cnc(N)c(/C=C/c2cncc(C(=O)NCCc3ccc(Cl)cc3Cl)c2)c1`, the growth inhibition in experiment [1] is 100% (active). Moreover, in experiment [2], the inhibition is 2% (inactive). Besides, the outcome in [5], in [6], in experiment [7] and in experiment [8] was inactive.

Usually viability stands for a read-out of living cells in per cent, often relative to untreated cells. The remaining activity is the signal under treatment as a percentage of the control signal. For orientation: AC50 means the midpoint of the concentration-response curve, whichever way the signal moves. As usually defined, the IC50 is the concentration needed to halve the response being measured. For the molecule `O=C(Nc1cc(C(F)(F)F)cc(C(F)(F)F)c1)c1cc(Cl)ccc1O`, the growth inhibition was 98% (active) in experiment [1] and 90% (active) in experiment [4]. Besides, the inhibition in experiment [2] is 84% (active); in experiment [3] it was 2% (inactive). Further, the parasite load remaining in experiment [9] was 0.02% (inactive). In [9], this molecule gave a viability of 51.5%. The result in experiment [5], in [6], in [7] and in experiment [8] was inactive. For the same molecule, the remaining activity in [10] is 120% (inactive). In addition, the AC50 is 1320 nM (active) in [11]; 590 nM (active) in [12]; 1870 nM (active) in experiment [13]; 1480 nM (active) in experiment [14]; 1860 nM (active) in experiment [15]; 1320 nM (active) in [16]. The values for the half-maximal activity concentration (AC50) in experiment [17] and in [18] were 209 nM (active) and 1480 nM (active), respectively. For the same molecule, the half-inhibitory concentration (IC50) in experiment [19] was 2630 nM (active). Also, the fold change is 0.989 (inactive) and 1.06 (inactive) in experiment [20] (stronger effect = lower value, cell number ratio, induced over uninduced); 0.581 and 1.23 in experiment [20] (measured here: relative caspase fold change +Dox/-Dox). Further, the cell count in [20] (measured here: total cells with miR-34 induction, stronger effect = lower value) is 1480 and 1100; in experiment [20] (measured here: total cells without miR-34 induction), 1500 and 1040. For the same molecule, the z-score is 0.314 (inactive) in [21] (MELAS cybrid survival, CellTiter-Glo 48 h, stronger effect = higher value); -0.453 in experiment [21] (Rieske KO mouse fibroblast survival, CellTiter-Glo 72 h); -0.7 (inactive) in [22].

As to `Cc1ccc(NCc2cccc(F)c2)cc1S(=O)(=O)N[C@@H]1CCN(C#N)C1`, the growth inhibition in [1] was 83% (active); in experiment [4], 89% (active). The inhibition in experiment [2] is 13% (inactive); in experiment [3] it was -2% (inactive). In addition, the result in [5], in experiment [6], in experiment [7] and in experiment [8] was inactive.

With `Cc1noc(C)c1-c1ccc2c(Nc3ccccc3C(C)(C)C)c(C(=O)NCc3ccc(OC(C)C)cc3)cnc2c1`, the results for the growth inhibition in experiment [1] and in experiment [4] were 98% (active) and 100% (active), respectively. In addition, the inhibition in experiment [2] is -3% (inactive); in experiment [3], 0% (inactive). Besides, the outcome in [5], in experiment [6], in experiment [7] and in experiment [8] was inactive.

Take `COc1ccccc1N1CCN(Cc2cc(C(C)C)c(C)cc2O)CC1`: the growth inhibition in experiment [1] is 98% (active); in experiment [4] it was 97% (active). The inhibition in experiment [2] is 7% (inactive); in experiment [3], 2% (inactive). Besides, the result in [5], in [6], in experiment [7] and in [8] was inactive.

As to `CN1CCC(NCc2ccc(-c3ccc(S(=O)(=O)NC4CCC4)s3)cc2)CC1`, the growth inhibition is 31% (inactive) in [1] and 92% (active) in experiment [4]. In addition, the figures for the inhibition in experiment [2] and in experiment [3] were 31% (inactive) and 1% (inactive), respectively. In addition, the outcome in experiment [5], in experiment [6], in experiment [7] and in experiment [8] was inactive.

Take `O=C(C=Cc1cn(-c2ccccc2)nc1-c1cccs1)N1CCN(c2ccncc2)CC1`: the growth inhibition in experiment [1] was 61% (active); in experiment [4], 100% (active). Besides, the results for the inhibition in experiment [2] and in experiment [3] were 31% (inactive) and 1% (inactive), respectively. Also, the result in experiment [5], in [6], in experiment [7] and in experiment [8] was inactive.

Turning to `O=C(NC1CCCCC1)N(Cc1cccc(-c2ccc(CNC3CCCC3)cc2)c1)C1CCN(Cc2ccccc2)CC1`, the growth inhibition is 89% (active) in [1] and 98% (active) in experiment [4]. The inhibition in experiment [2] is 37% (inactive); in [3], -2% (inactive). Further, the result in experiment [5], in [6], in [7] and in experiment [8] was inactive.

In the case of `Cc1cc(NCC2CCN(CC3CCCCC3)C2)nc(Nc2ccc(Br)cc2)n1` (configuration not stated), the growth inhibition in experiment [1] is 78% (active); in [4] it was 101% (active). In addition, the inhibition in experiment [2] is -2% (inactive); in experiment [3], 0% (inactive). The result in experiment [5], in [6], in experiment [7] and in [8] was inactive.

For the origin of these results see PubChem BioAssay.
